Values joined by “and” are separate entries in the source; they are usually repeats but may differ in a detail not shown here. Equal values may be shown once. Some structures have more than one record in an assay (separate samples or runs), and their calls can disagree. Active and inactive are the calls of the source. Rule for the calls: active = hit-call score of the fitted dose curve at least 0.9, where 1 is the maximum; inactive = score below 0.9.
Experiments:
[1] = APR_HepG2_CellLoss_72hr: Apredica 72-hour HepG2 Assay for Cell Loss (AID 2282915); details: high-content imaging
Method in brief: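 HepG2 cells exposed 72 h to compound at 0.39–200 uM (10 concentrations, duplicate) in 0.5% DMSO. Fixed with 3.7% formaldehyde and Hoechst 33342-stained. Imaged at 20x; nuclear count gives cell number, fitted bidirectionally versus DMSO.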

[2] = APR_HepG2_P-H2AX_72hr: Apredica 72-hour HepG2 Assay for H2AX Phosphorylation (AID 2282916); details: imaging, actives raise or lower the signal;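 note: phospho-histone H2A.x immunostain intensity per cell marking DNA damage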
Method in brief: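 Phospho-histone H2A.x immunofluorescence, multiplexed with Hoechst and c-Jun, quantified by high-content imaging. Compounds applied to HepG2 for 72 h across ten concentrations (0.39–200 uM, 0.5% DMSO), in duplicate; DMSO baseline.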

[3] = APR_HepG2_MitoMembPot_72hr: Apredica 72-hour HepG2 Assay for Mitochondrial Membrane Potential (AID 2282917); details: imaging, actives raise or lower the signal
Method in brief: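 HepG2 cells dosed 72 hr with compound at 0.39–200 uM in duplicate, 0.5% v/v DMSO final. Mitochondria stained with 250 nM MitoTracker Red CMXRos for 30 min before formaldehyde fixation, imaged by high-content fluorescence; bidirectional fit versus DMSO.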

[4] = APR_HepG2_MitoticArrest_72hr: Apredica 72-hour HepG2 Assay for Mitotic Arrest (AID 2282918); details: high-content imaging, actives raise or lower the signal
Method in brief: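 HepG2 cells treated 72 h at 0.39–200 uM, 0.5% DMSO final; formaldehyde-fixed, stained with Hoechst 33342 and phospho-histone H3 antibody, imaged by high-content fluorescence; bidirectional fit versus DMSO.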

[5] = APR_HepG2_MicrotubuleCSK_72hr: Apredica 72-hour HepG2 Assay for Microtubule CSK Stabilty (AID 2282919); details: HepG2 microtubule cytoskeleton, high-content imaging, actives raise or lower the signal
Method in brief: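 HepG2, 72 hr cmpd exposure, 0.39–200 uM (10 pts, duplicate), 0.5% DMSO. 3.7% formaldehyde fix, 0.5% Triton perm, anti-alpha-tubulin/Cy5 plus Hoechst. HCS fluorescence intensity; bidirectional fit vs DMSO baseline; taxol as positive control.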

[6] = APR_HepG2_P-H2AX_24hr: Apredica 24-hour HepG2 Assay for H2AX Phosphorylation (AID 2282920); details: high-content imaging, actives raise or lower the signal
Method in brief: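 HepG2 cells dosed 24 h at 0.39–200 uM (10 points, duplicate, 0.5% DMSO final). Formaldehyde-fixed and permeabilized, then immunostained for phospho-H2A.x with Hoechst. Fluorescence quantified by high-content imaging, fitted bidirectionally versus DMSO.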

[7] = APR_HepG2_StressKinase_72hr: Apredica 72-hour HepG2 Assay for Stress Kinase (AID 2282921); details: HepG2 stress kinase (phospho-c-Jun) imaging, actives raise or lower the signal
Method in brief: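 Stress kinase signal is phospho-c-Jun immunofluorescence (1:500 primary, Cy3 secondary) in fixed, permeabilized human HepG2 cells imaged at 20x. Exposure lasted 72 hr over ten concentrations from 0.39 to 200 uM, 0.5% DMSO, in duplicate. Bidirectional fit versus DMSO.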

[8] = APR_HepG2_StressKinase_24hr: Apredica 24-hour HepG2 Assay for Stress Kinase (AID 2282922); details: HepG2 stress kinase (phospho-c-Jun) imaging, actives raise or lower the signal
Method in brief: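 Read-out: phospho-c-Jun immunofluorescence (Cy3 secondary) quantified by high-content imaging at 20x, nuclei defined by Hoechst 33342. Human HepG2 liver cells dosed 24 hr, 0.39–200 uM, DMSO 0.5% v/v; gain or loss of signal fitted relative to DMSO.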

[9] = APR_HepG2_p53Act_72hr: Apredica 72-hour HepG2 Assay for p53 Activation (AID 2282923); details: high-content imaging, actives raise or lower the signal;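 note: average cellular p53 protein immunofluorescence intensity in HepG2 cells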
Method in brief: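 After 72 h with compound (ten points, 0.39 to 200 uM, final DMSO 0.5% v/v), fixed HepG2 cells were labelled with sheep anti-p53 and Hoechst 33342 and imaged; gain or loss versus DMSO scored.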

[10] = APR_HepG2_NuclearSize_72hr: Apredica 72-hour HepG2 Assay for Nuclear Size (AID 2282925); details: high-content imaging, actives raise or lower the signal
Method in brief: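 Read-out: nuclear diameter from Hoechst 33342 images (ArrayScan, 20x, six fields/well), via cell-cycle image analysis. HepG2 were dosed 0.39–200 uM for 72 hr in 0.5% DMSO. Bidirectional fit relative to DMSO.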

[11] = ATG_CRE_CIS: Attagene CIS-FACTORIAL HepG2 Assay for human cAMP Responsive Element (CRE) binding protein 3 (AID 2282926); details: HepG2 CRE cis-reporter, Attagene multiplexed mRNA; actives raise or lower the signal
Method in brief: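 Induced reporter mRNA from a CRE cis element, measured in HepG2 among many multiplexed units at 24 h. Detection used RT-PCR plus capillary electrophoresis of fluorescent fragments; DMSO served as negative control.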

[12] = biological target: CCAAT/enhancer-binding protein beta (Homo sapiens) (UniProt P17676); assay: ATG_C_EBP_CIS: Attagene CIS-FACTORIAL HepG2 Assay for human CCAAT/Enhancer Binding Protein (C/EBP) beta (AID 2282927); details: HepG2 Attagene cis-factorial transcription factor reporter; actives raise or lower the signal
Method in brief: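 HepG2, transient MRTU transfection, 24 h treatment. RT-PCR plus CE fluorescence; DMSO negative control, bidirectional fit.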

[13] = ATG_DR4_LXR_CIS: Attagene CIS-FACTORIAL HepG2 Assay for human Liver X Receptor (LXR), DR4 submotif (AID 2282929); details: HepG2 Attagene DR4 cis-reporter, mRNA transcription; actives raise or lower the signal
Method in brief: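 Cells were transfected with multiple reporter transcription units, exposed to chemicals for 24 hours, then lysed for RNA. Reporter mRNA induction was measured by RT-PCR with capillary electrophoresis detection and fitted in both directions relative to DMSO.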

[14] = biological target: Aryl hydrocarbon receptor (Homo sapiens) (UniProt P35869); assay: ATG_Ahr_CIS: Attagene CIS-FACTORIAL HepG2 Assay for human Aryl Hydrocarbon Receptor (Ahr) (AID 2282930); details: HepG2 AhR cis-factorial reporter transcription; actives raise or lower the signal
Method in brief: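 Endogenous factor activity is tracked through cis-promoter reporter units transfected into HepG2 cells. Transcript levels at 24 h are read by fluorescent RT-PCR and capillary electrophoresis, with activity in either direction scored relative to DMSO.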

[15] = ATG_AP_1_CIS: Attagene CIS-FACTORIAL HepG2 Assay for human Activator Protein 1 (AP-1) (AID 2282931); details: HepG2 Attagene cis-factorial AP-1 reporter mRNA; actives raise or lower the signal
Method in brief: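 Endogenous transcription-factor activity in human HepG2 liver cells is read through a cis-promoter reporter transcript, sampled 24 h after dosing. Detection uses RT-PCR with capillary electrophoresis; values come from bidirectional fitting relative to DMSO.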

[16] = ATG_AP_2_CIS: Attagene CIS-FACTORIAL HepG2 Assay for human Activator Protein 2 (AP-2) (AID 2282932); details: HepG2 AP-2 cis-reporter, Attagene transcription factor profiling; actives raise or lower the signal
Method in brief: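 Liver-derived HepG2 line, cis-reporter system measuring endogenous factors; 24 h dosing; reporter mRNA detected by fluorescent RT-PCR and capillary electrophoresis.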

[17] = ATG_BRE_CIS: Attagene CIS-FACTORIAL HepG2 Assay for human Bone Morphogenetic Protein (BMP) Response Element (BRE) (AID 2282933); details: HepG2 BMP response element reporter, Attagene transcription factor profiling; actives raise or lower the signal
Method in brief: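 HepG2 cells transiently transfected with multiplexed cis-element reporter units were dosed with chemical for 24 h. Reporter mRNA was measured by RT-PCR with fluorescent labelling, HpaI digestion and capillary electrophoresis; bidirectional fitting relative to DMSO.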

[18] = biological target: Retinoic acid receptor alpha (Homo sapiens) (UniProt P10276); assay: ATG_DR5_RAR_CIS: Attagene CIS-FACTORIAL HepG2 Assay for human Retinoic Acid Receptor Alpha (RARE), DR5 submotif (AID 2282934); details: HepG2 Attagene cis-factorial RARE DR5 reporter, mRNA; actives raise or lower the signal;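 for AC50: reporter responds to endogenous RAR alpha beta and gamma in HepG2 not RARA alone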
Method in brief: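 After 24 h of chemical exposure, transiently transfected HepG2 cells were lysed for total RNA; the DR5-regulated reporter transcript was quantified via RT-PCR and capillary electrophoresis, with activity fitted bidirectionally against DMSO.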

[19] = ATG_CMV_CIS: Attagene CIS-FACTORIAL HepG2 Assay for human CMV (Internal Marker) (AID 2282928); details: HepG2 CMV promoter reporter, transcription factor profiling; actives raise or lower the signal;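 note: endpoint acts as a background internal control marker rather than a target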
Method in brief: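 Readout: fluorescent reporter cDNA fragments separated by capillary electrophoresis after RT-PCR and HpaI cut. Cells: HepG2 carrying transfected cis-promoter reporter constructs, dosed 24 h. Endpoint serves as background internal-marker control, fit bidirectionally versus DMSO.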

Measured: AC50

Chain of CCAAT/enhancer-binding protein beta (Homo sapiens) (P17676 whole entry, looked up): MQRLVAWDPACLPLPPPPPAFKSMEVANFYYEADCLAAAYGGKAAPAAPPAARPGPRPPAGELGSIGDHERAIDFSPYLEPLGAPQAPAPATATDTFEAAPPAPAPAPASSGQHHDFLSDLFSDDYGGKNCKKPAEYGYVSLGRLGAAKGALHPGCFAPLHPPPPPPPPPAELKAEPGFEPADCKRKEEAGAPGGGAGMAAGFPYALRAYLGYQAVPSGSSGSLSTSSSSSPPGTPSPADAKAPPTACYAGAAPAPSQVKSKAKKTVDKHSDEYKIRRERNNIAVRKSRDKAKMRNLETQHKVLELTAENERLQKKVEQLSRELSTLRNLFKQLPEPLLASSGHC
Chain of Aryl hydrocarbon receptor (Homo sapiens) (P35869 whole entry, looked up): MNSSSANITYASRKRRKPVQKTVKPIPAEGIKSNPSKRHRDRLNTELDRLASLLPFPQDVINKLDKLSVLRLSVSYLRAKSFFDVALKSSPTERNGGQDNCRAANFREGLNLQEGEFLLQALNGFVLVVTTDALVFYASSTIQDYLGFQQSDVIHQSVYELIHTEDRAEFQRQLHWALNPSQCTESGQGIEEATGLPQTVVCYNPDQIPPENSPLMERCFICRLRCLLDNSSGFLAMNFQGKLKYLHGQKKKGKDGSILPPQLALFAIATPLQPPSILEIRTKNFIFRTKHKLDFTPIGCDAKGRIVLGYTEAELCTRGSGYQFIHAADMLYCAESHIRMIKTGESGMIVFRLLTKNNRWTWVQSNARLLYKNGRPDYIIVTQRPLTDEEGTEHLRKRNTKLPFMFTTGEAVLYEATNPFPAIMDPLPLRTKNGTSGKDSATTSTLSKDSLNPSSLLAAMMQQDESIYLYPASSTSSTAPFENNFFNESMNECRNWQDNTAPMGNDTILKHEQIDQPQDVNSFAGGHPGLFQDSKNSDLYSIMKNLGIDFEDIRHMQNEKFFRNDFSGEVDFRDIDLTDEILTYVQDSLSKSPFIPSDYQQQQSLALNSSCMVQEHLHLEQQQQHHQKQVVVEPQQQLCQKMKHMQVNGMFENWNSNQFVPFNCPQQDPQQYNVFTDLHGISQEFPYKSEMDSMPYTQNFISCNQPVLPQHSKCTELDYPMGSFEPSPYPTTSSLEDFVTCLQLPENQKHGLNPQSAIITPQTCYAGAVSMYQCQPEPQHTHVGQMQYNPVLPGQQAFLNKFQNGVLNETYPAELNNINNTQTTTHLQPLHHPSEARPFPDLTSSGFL
Chain of Retinoic acid receptor alpha (Homo sapiens) (P10276 whole entry, looked up): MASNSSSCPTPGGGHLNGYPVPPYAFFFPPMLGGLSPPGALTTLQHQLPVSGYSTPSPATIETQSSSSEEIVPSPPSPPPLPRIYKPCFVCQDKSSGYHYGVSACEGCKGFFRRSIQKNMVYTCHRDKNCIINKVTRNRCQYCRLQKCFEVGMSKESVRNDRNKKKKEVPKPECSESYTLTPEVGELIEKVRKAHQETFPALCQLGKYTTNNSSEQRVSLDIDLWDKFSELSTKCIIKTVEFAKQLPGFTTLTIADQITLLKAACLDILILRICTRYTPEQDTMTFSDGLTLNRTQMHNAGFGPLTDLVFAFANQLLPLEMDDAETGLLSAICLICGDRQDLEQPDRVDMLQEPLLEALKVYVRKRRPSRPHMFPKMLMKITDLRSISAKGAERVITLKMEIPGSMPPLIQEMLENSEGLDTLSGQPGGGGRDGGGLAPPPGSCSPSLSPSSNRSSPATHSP

CCCCC[C@H](O)CC(=O)CCc1ccc(O)c(OC)c1
active: [16] 79.2 µM
not listed: [19]
inactive: all other assays above

OC1CCC(C2CCCCC2)CC1 (stereo not drawn)
inactive: [1] | [2] | [3] | [4] | [5] | [6] | [7] | [8] | [9] | [11] | [12] | [14] | [15] | [16] | [17] | [18]
active: [13] 158 µM [middle of 4 runs] | [14] 1.32 µM and 47 µM | [15] 162 µM and 149 µM | [16] 56.9 µM

NCC(F)(F)C(F)(F)C(F)(F)C(F)(F)C(F)(F)C(F)(F)C(F)(F)F
inactive: [11] | [12] | [19] | [13] | [14] | [15] | [16] | [17] | [18]

CCCCCCCCCCCCCC[N+](C)(C)C
inactive: [11] | [12] | [19] | [13] | [14] | [16] | [18]
active: [19] 15.2 µM | [13] 16.6 µM | [15] 6.78 µM and 7.32 µM | [17] 13.1 µM and 4.06 µM

Cc1oc(-c2ccccc2)nc1CCOc1ccc(C[C@H](Nc2ccccc2C(=O)c2ccccc2)C(=O)O)cc1
active: [1] 53.3 µM | [2] 59 µM | [3] 120 µM | [4] 67.8 µM | [6] 81.7 µM | [9] 95.7 µM | [17] 11 µM
not listed: [10] | [19]
inactive: all other assays above

CC(O)C(=O)O (stereo not drawn)
inactive: [11] | [12] | [19] | [13] | [14] | [15] | [16] | [17] | [18]

c1ccc2c(c1)Cc1ccccc1-2
not listed: [10] | [19]
inactive: all other assays above

CC(C)(C)c1cccc(C(C)(C)C)c1O
active: [1] 113 µM | [3] 100 µM | [6] 57.3 µM | [11] 146 µM | [19] 100 µM | [15] 128 µM | [18] 100 µM
not listed: [10]
inactive: all other assays above

Nc1cccc2c(N)cccc12
active: [1] 83.1 µM | [2] 36.4 µM | [3] 17.3 µM | [4] 77 µM | [6] 42.9 µM | [7] 39.9 µM | [9] 67.5 µM | [14] 2.85 µM | [15] 77.7 µM
not listed: [19]
inactive: all other assays above

CC(C)(C)c1cc(C(C)(C)C)c(O)c(C(C)(C)C)c1
active: [1] 39.1 µM | [9] 0.357 µM | [15] 76.4 µM and 27 µM
not listed: [10] | [18] | [19]
inactive: all other assays above
